Molecules are shown by their SMILES. About 83,000 compounds went through this panel and 20% of them were active in at least one assay; those are over-represented in the sample as a whole.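 Step 1: grow cells in 96-well plates. Step 2: add test compound at a single concentration. Step 3: incubate 48 h. Step 4: record percent growth.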 Unmarked numbers belong to inactive results. Activity calls are given as the source filed them. How the source made its calls: active means growth percent below 10; inactive means the rest.

What all share (experiment): NCI-60 one-dose screen, 48 h (100 = growth as untreated, 0 = no growth, -100 = all killed)
For one test, the system named is NCI-H23 lung. As to conditions: 10 µM unless noted.
The subject of a further test is NCI-H226 lung. The following applies: 10 µM unless noted.
The subject of the next test is MDA-MB-231 breast. As to conditions: 10 µM unless noted.
A further test relates to SF-268 CNS. The following applies: 10 µM unless noted.
A further test has as its system SF-539 CNS. The following applies: 10 µM unless noted.
The test system of the next test is HCT-15 colon. The following applies: 10 µM.
In a further test the test system is HT29 colon. As to conditions: 10 µM unless noted.
The next test deals with SNB-75 CNS. As to conditions: 10 µM unless noted.
The subject of a further test is PC-3 prostate. As to conditions: 10 µM unless noted.
The next test has as its system SK-MEL-5 melanoma. As to conditions: 10 µM unless noted.
The subject of the next test is UACC-62 melanoma. The following applies: 10 µM unless noted.
For the next test, the system named is SK-MEL-28 melanoma. As to conditions: 10 µM unless noted.
In another test the test system is SN12C renal. As to conditions: 10 µM unless noted.
A further test has as its system ACHN renal. The following applies: 10 µM unless noted.
A further test concerns OVCAR-8 ovarian. The following applies: 10 µM unless noted.
The test system of the next test is OVCAR-3 ovarian. As to conditions: 10 µM unless noted.
The next test relates to NCI/ADR-RES ovarian. The following applies: 10 µM unless noted.
For the next test, the system named is MDA-MB-435 melanoma. The following applies: 10 µM unless noted.
A further test deals with MCF7 breast. The following applies: 10 µM unless noted.
For a further test, the system named is KM12 colon. The following applies: 10 µM unless noted.

Regarding `CC1(C)N=C(N)N=C(N)N1c1ccc(CNC(=O)Nc2ccc(S(=O)(=O)F)c(Cl)c2)c(Cl)c1`, the growth in the test with NCI-H23 lung was 31.1%; in the test on NCI-H226 lung, 83.8%; with MDA-MB-231 breast, 60.8%; in the test with SF-268 CNS, 26.5%; in the test on SF-539 CNS, 24.9%; in the test on HCT-15 colon it was 47.5%. Besides, the growth in the test with HT29 colon was 7.61% (active); with SNB-75 CNS, 69.2%; with PC-3 prostate, 4.03% (active); in the test on SK-MEL-5 melanoma, 24.1%; in the test with UACC-62 melanoma, 23.9%; in the test with SK-MEL-28 melanoma, 48.6%. The growth in the test on SN12C renal is 17%; with ACHN renal, 52.9%; in the test on OVCAR-8 ovarian, 25.4%; in the test with OVCAR-3 ovarian it was 48.9%; in the test on NCI/ADR-RES ovarian, 103%; with MDA-MB-435 melanoma it was 13.5%. The figures for the growth in the test with MCF7 breast and in the test on KM12 colon were 1.42% (active) and 21.2%, respectively.
For `CC(=O)O[C@H]1CC[C@H]2[C@@H]3CC[C@H]4CC=C(C)C[C@]4(C)[C@H]3CC[C@]12C`, the growth in the test on NCI-H23 lung was 104%; in the test on NCI-H226 lung, 103%; in the test on MDA-MB-231 breast it was 109%; with SF-268 CNS it was 100%; in the test with SF-539 CNS, 96.2%; in the test with HCT-15 colon, 98.6%. For the same compound, the growth was 98.4% with HT29 colon; 110% with SNB-75 CNS; 99.3% in the test on PC-3 prostate; 98.5% in the test on UACC-62 melanoma; 112% in the test on SK-MEL-28 melanoma; 101% with SN12C renal. Moreover, the growth in the test on ACHN renal was 96.5%; in the test on OVCAR-8 ovarian it was 102%; with OVCAR-3 ovarian, 102%; in the test on NCI/ADR-RES ovarian, 109%; with MDA-MB-435 melanoma, 106%; in the test on MCF7 breast, 100%. Moreover, the growth in the test on KM12 colon is 103%.
Regarding `CO[C@@H](c1ccccc1Cl)[C@H](C)OC(N)=O`, the growth in the test on NCI-H23 lung was 93.7%; in the test on NCI-H226 lung it was 96.4%; in the test on MDA-MB-231 breast, 102%; in the test with SF-268 CNS it was 97.4%; in the test with SF-539 CNS, 96.6%; in the test on HCT-15 colon, 96.9%. The growth in the test with HT29 colon was 106%; in the test on SNB-75 CNS it was 70.8%; with PC-3 prostate, 98.1%; in the test with SK-MEL-5 melanoma, 98.7%; in the test on UACC-62 melanoma it was 93.1%; in the test on SK-MEL-28 melanoma, 102%. Besides, the growth is 106% with SN12C renal; 99.6% in the test on ACHN renal; 103% with OVCAR-8 ovarian; 111% with OVCAR-3 ovarian; 103% in the test with NCI/ADR-RES ovarian; 97.8% with MDA-MB-435 melanoma. Also, the values for the growth in the test with MCF7 breast and in the test on KM12 colon were 102% and 109%, respectively.
For the compound `c1ccc([As]=[As]c2ccccc2)cc1` (configuration not stated), the growth in the test on NCI-H23 lung is -37.2% (active); in the test with NCI-H226 lung, 5.17% (active); in the test on MDA-MB-231 breast it was -60.9% (active); in the test with SF-268 CNS, -39.8% (active); in the test on SF-539 CNS, -66.8% (active); with HCT-15 colon it was -86.2% (active). Moreover, the growth was -82.8% (active) in the test on HT29 colon; 14.3% with SNB-75 CNS; -22.9% (active) in the test with PC-3 prostate; -70.5% (active) in the test with SK-MEL-5 melanoma; -76.4% (active) in the test on UACC-62 melanoma; -25.5% (active) in the test on SK-MEL-28 melanoma. Further, the growth is -20.9% (active) in the test on SN12C renal; -99.1% (active) in the test with ACHN renal; -22.4% (active) in the test on OVCAR-8 ovarian; -93% (active) with OVCAR-3 ovarian; 9.34% (active) with NCI/ADR-RES ovarian; -37.6% (active) with MDA-MB-435 melanoma. The growth was -76.2% (active) in the test on MCF7 breast and 9.67% (active) with KM12 colon.
On to `C=C=[CH][Sn]([c]1ccccc1)([c]1ccccc1)[c]1ccccc1`, for which the growth in the test with NCI-H23 lung is -43.3% (active); with NCI-H226 lung, -40.4% (active); with MDA-MB-231 breast, -53.3% (active); in the test on SF-268 CNS, -69% (active); in the test on SF-539 CNS, -29.9% (active); in the test on HCT-15 colon, -48.6% (active). Moreover, the growth with HT29 colon was -72.1% (active); in the test with SNB-75 CNS it was 14.2%; in the test with PC-3 prostate it was -50.5% (active); in the test with SK-MEL-5 melanoma, -81.5% (active); with UACC-62 melanoma, -62.3% (active); in the test with SK-MEL-28 melanoma, -56.8% (active). The growth with SN12C renal was -73.5% (active); in the test with ACHN renal, -49.4% (active); with OVCAR-8 ovarian, -30% (active); in the test with OVCAR-3 ovarian, -94% (active); with MDA-MB-435 melanoma, -59.5% (active); with MCF7 breast it was -52.5% (active). For the same compound, the growth in the test on KM12 colon is -84.8% (active).
Take `Cc1cc(NC(=O)NCCOc2ccc(N3C(N)=NC(N)=NC3(C)C)cc2Cl)ccc1S(=O)(=O)F`: the growth in the test with NCI-H23 lung was 40.2%; with NCI-H226 lung, 91.3%; with MDA-MB-231 breast, 58%; in the test on SF-268 CNS, 29%; in the test on SF-539 CNS it was 33.6%; in the test on HCT-15 colon, 92%. The growth in the test on HT29 colon was 9.65% (active); in the test with SNB-75 CNS, 71.5%; in the test with PC-3 prostate, -2.88% (active); in the test on SK-MEL-5 melanoma it was 23.1%; in the test with UACC-62 melanoma it was 22%; with SK-MEL-28 melanoma, 51.8%. Further, the growth in the test with SN12C renal is 7.66% (active); in the test on ACHN renal it was 94.2%; in the test with OVCAR-8 ovarian, 25.3%; in the test with OVCAR-3 ovarian, 53.2%; in the test on NCI/ADR-RES ovarian, 102%; in the test with MDA-MB-435 melanoma it was 18.8%. Besides, the growth in the test with MCF7 breast is 4.3% (active); with KM12 colon, 20.1%.
With `Cc1ccc(C[As+](c2ccccc2)(c2ccccc2)c2ccccc2)cc1`, the growth with NCI-H23 lung is -11.1% (active); with NCI-H226 lung it was 8.52% (active); with MDA-MB-231 breast, 10.6%; in the test on SF-268 CNS, 24.1%; with SF-539 CNS, 24.1%; in the test on HCT-15 colon, 75.9%. The growth in the test on HT29 colon is -3.93% (active); with SNB-75 CNS, 15.1%; with PC-3 prostate it was 7.95% (active); in the test with SK-MEL-5 melanoma, -65.3% (active); with UACC-62 melanoma, 8.38% (active); in the test on SK-MEL-28 melanoma it was 37.2%. The growth was 3.83% (active) in the test on SN12C renal; 49% in the test with ACHN renal; 9.13% (active) in the test with OVCAR-8 ovarian; 13.9% with OVCAR-3 ovarian; 99.2% in the test on NCI/ADR-RES ovarian; -10.3% (active) in the test with MDA-MB-435 melanoma. The growth was 9.14% (active) in the test with MCF7 breast and 3.2% (active) in the test on KM12 colon.
In the case of `CC1(C)N=C(N)N=C(N)N1c1ccc(CCCCc2ccc(S(=O)(=O)F)cc2)c(Cl)c1`, the growth was 29.8% in the test with NCI-H23 lung; 31.8% in the test on NCI-H226 lung; 34.3% in the test on MDA-MB-231 breast; 25.6% in the test with SF-268 CNS; 22.9% in the test with SF-539 CNS; 29.5% with HCT-15 colon. The growth was 8.74% (active) in the test on HT29 colon; 63.2% in the test on SNB-75 CNS; 7.48% (active) in the test on PC-3 prostate; 16.6% in the test with SK-MEL-5 melanoma; 18.3% in the test on UACC-62 melanoma; 48.4% in the test on SK-MEL-28 melanoma. Moreover, the growth in the test with ACHN renal was 22.1%; in the test with OVCAR-8 ovarian it was 16.5%; in the test with OVCAR-3 ovarian, 35.3%; in the test on NCI/ADR-RES ovarian, 103%; in the test on MDA-MB-435 melanoma, 15.7%; in the test with MCF7 breast it was -0.0775% (active). In addition, the growth in the test on KM12 colon is 22.4%.

The record behind these values is PubChem BioAssay (NCI).
